Laboratory results reported in PubChem BioAssay AID540359 (Broad Institute, 2011).
Potency and affinity values are given separately. Unmarked numbers belong to inactive results. No rule for the calls is given here.

Target: UDP-galactopyranose mutase (Mycobacterium tuberculosis (strain ATCC 25618 / H37Rv)) (UniProt P9WIQ1)
Assay: UDP galactopyranose mutase inhibitors, Mycobacterium tuberculosis, cherry pick dose confirmation (AID 540359)
Details: purified UGM enzyme, plate reader activity; series mostly up to 50 µM; activity change, negative = inhibition: at the top concentration

UDP-galactopyranose mutase (Mycobacterium tuberculosis (strain ATCC 25618 / H37Rv)), sequence (P9WIQ1 whole entry, looked up): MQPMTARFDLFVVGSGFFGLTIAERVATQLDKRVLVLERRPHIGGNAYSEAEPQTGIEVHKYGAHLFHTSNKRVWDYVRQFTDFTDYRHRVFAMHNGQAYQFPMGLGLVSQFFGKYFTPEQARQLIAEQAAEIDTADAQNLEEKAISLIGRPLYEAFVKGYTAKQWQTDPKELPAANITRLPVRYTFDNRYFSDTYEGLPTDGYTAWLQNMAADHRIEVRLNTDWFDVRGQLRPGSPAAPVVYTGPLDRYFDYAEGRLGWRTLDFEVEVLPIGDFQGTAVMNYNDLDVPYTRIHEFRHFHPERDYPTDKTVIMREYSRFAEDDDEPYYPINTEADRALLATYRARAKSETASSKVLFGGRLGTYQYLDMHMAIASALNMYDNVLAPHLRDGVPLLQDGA

Structure (SMILES)	activity change, negative = inhibition [%]
NC(=O)c1c(NC(=O)C2COc3ccccc3O2)sc2c1CCN(Cc1ccccc1)C2 (stereo not drawn)	-1.94
COc1cc(N2CCCC2)c(OC)cc1/C=C(/C#N)c1ccc(Br)cc1	-9
CCc1ccc2c(c1)C(c1ccc([N+](=O)[O-])cc1)=NNC(c1ccc(Br)cc1)=N2	-5.73
CCOc1ccc(C(C(=O)NC2CCCC2)N(C(=O)CNC(=O)c2ccco2)c2cccnc2)cc1 (stereo not drawn)	-2.17
CC(=O)NC(Cc1ccccc1)C(=O)OCC(=O)c1ccccc1 (stereo not drawn)	-3.54
O=C(OCc1ccc(Br)cc1)c1cnc(Cl)c(Cl)c1	-1.03
Cc1ccccc1OCCn1cc(C(=S)N2CCCC2)c2ccccc21	-4.74
CCN(CC)S(=O)(=O)c1ccc2c(c1)c(=O)c(C(=O)NCc1ccco1)cn2C	2.92
Brc1ccc(/C=N/c2nc3ccccc3n2CCN2CCOCC2)cc1	-2.81
O=c1[nH]c(=O)n(-c2ccc(F)cc2)c(O)c1/C=C1\C=Nc2ccccc21	14.2
COc1ccccc1N1N=C(C(=O)c2ccccc2)C2C(=O)N(c3ccc(Br)cc3)C(=O)C21 (stereo not drawn)	-10.5
Cn1nc(C(=O)Nc2cc(Cl)ccc2N2CCCC2)c2ccccc2c1=O	1.65
COCCCn1c(=O)/c(=C\c2ccccc2OC(C)C)s/c1=C(/C#N)C(=O)Nc1ccc(C(=O)O)cc1	65.1
Cc1ccc(NC(=O)/C(C#N)=C/c2ccc(C)s2)c(C)c1	-9.8
Cc1ccc(-c2nc3sc(C#N)c(N)n3c(=O)c2C#N)cc1	12.5
CCN(C(=O)COC(=O)c1cc(Cl)ccc1OC)c1c(N)n(Cc2ccccc2)c(=O)[nH]c1=O	-1.58
COc1ccc(OC)c(/C=C2\Oc3cc(OCC(=O)N4CCC[C@H]4C(=O)O)ccc3C2=O)c1	-11
COc1ccc(CCn2c(=N)c(S(=O)(=O)c3ccc(C)cc3)cc3c(=O)n4ccccc4nc32)cc1	-9.16
CCN(CC)CCCNC(=O)c1cc(Sc2nnc(C)s2)nc2ccccc12	-0.597
COc1cccc2c(=O)cn[nH]c12	-12.8
COc1ccc(C(=O)Oc2ccc(Br)cc2C(=S)N2CCOCC2)cc1	-6.52
COc1cc2c3nnc(-c4ccc(F)cc4)c-3cn(Cc3ccc(C)cc3)c2cc1OC	-15.2
N=c1n(CCN2CCCC2)c2ccccc2n1CC(O)c1ccco1 (stereo not drawn)	-7.28
COc1ccc(N=Cc2c(O)n(-c3cccc(C)n3)c(=O)c3ccccc23)c(OC)c1	-10.3
CCOC(=O)c1c(C)nc2ccccc2c1C	-1.7
C=CCn1ccc(=NC=C(C#N)C#N)c2ccccc21	-3.63
O=C(Nc1nccs1)c1ccc(-c2ccc([N+](=O)[O-])cc2)o1	8.63
Cc1c(C(=O)N2CCOCC2)sc(NC(=O)CCl)c1C#N	0.121
